# Data published in PubChem BioAssay (NCI).
# About 83,000 compounds went through this panel and 20% of them were active in at least one assay; those are over-represented in the sample as a whole.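 48-hour exposure, single concentration, 96-well plates; percent growth endpoint where 0 means no net growth. Active: below 10.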 Values without a mark were called inactive. Active and inactive are the calls of the source.
# How the values were obtained:
# Experiment in all cases: NCI-60 one-dose screen, 48 h (100 = growth as untreated, 0 = no growth, -100 = all killed)
# Conditions in all cases: 10 µM unless noted
# NCI-H23 lung = system: NCI-H23 lung
# NCI-H226 lung = system: NCI-H226 lung
# HOP-62 NSCLC = system: HOP-62 NSCLC
# NCI-H460 lung = system: NCI-H460 lung
# HOP-92 NSCLC = system: HOP-92 NSCLC
# NCI-H522 lung = system: NCI-H522 lung
# A549/ATCC NSCLC = system: A549/ATCC NSCLC
# 786-0 renal = system: 786-0 renal
# COLO 205 colon = system: COLO 205 colon
# NCI-H322M lung = system: NCI-H322M lung
SMILES,growth (NCI-H23 lung),growth (NCI-H226 lung),growth (HOP-62 NSCLC),growth (NCI-H460 lung),growth (HOP-92 NSCLC),growth (NCI-H522 lung),growth (A549/ATCC NSCLC),growth (786-0 renal),growth (COLO 205 colon),growth (NCI-H322M lung)
COc1ccc(C(C)=O)c(OC)c1,105%,95.1%,103%,115%,75.5%,89.9%,105%,103%,113%,
C=C1C(=O)O[C@H]2[C@H]1CC/C(CNC(=O)/C=C/c1cccc(OC)c1)=C\CC[C@@]1(C)O[C@@H]21,64.4%,73.6%,68.7%,76%,-31.7% (active),-69.4% (active),47.2%,-59.2% (active),-56.5% (active),
Cc1ccc(-c2[nH][nH]c(=O)c2-c2nc3ccccc3s2)cc1,96.2%,95.1%,99.2%,105%,105%,89.2%,107%,101%,106%,
COc1cc(OC)cc(C(=O)C[n+]2cccc3cc[nH]c32)c1,94.7%,94.2%,99.1%,101%,88.9%,93%,97.6%,,107%,
CCNc1nc2ccc(Nc3ccnc4cc(Cl)ccc34)cc2[nH]1,89.6%,,94.7%,85.9%,61%,98.3%,90.8%,72.2%,61.2%,97.5%
OC(c1cccc(C(F)(F)F)c1)c1cnccc1NC1CCCCC1 (stereo unspecified),60.9%,82.9%,87.4%,82.8%,45.4%,82.4%,75.8%,73.7%,-39.9% (active),
COc1cc(/C=N/NC(=O)c2cnn3c2NC(c2ccccc2)C3)ccc1OCc1ccccc1 (stereo unspecified),32.8%,40.2%,-1.18% (active),-54% (active),7.9% (active),19.1%,-29.8% (active),0.422% (active),-2.34% (active),
CCCOC(=O)N[C@H]1CCc2cc(OC)c(OC)c(OC)c2-c2ccc(SC)c(=O)cc21,35%,13%,39.3%,0.992% (active),34.9%,21.5%,22.6%,24.1%,1.57% (active),
COc1ccc(/C=C/C(=O)Nc2cc(/C=C\c3cc(OC)c(OC)c(OC)c3)cc(OC)c2OC)cc1OC,0.824% (active),37.6%,33.9%,17.5%,46.2%,-21.3% (active),40%,23%,11.2%,
Nc1n[nH]c2cccc(C#Cc3cccc(C(=O)Nc4cc(CN5CCOCC5)cc(C(F)(F)F)c4)c3)c12,38.4%,26.7%,38.7%,26.6%,-7.48% (active),39.3%,42.4%,63.8%,14.6%,
CCCC/C=N/NC(=S)NCc1ccccc1,103%,98.6%,82.1%,101%,93.6%,94.6%,97.9%,102%,100%,
C=C1C(=O)O[C@H]2[C@H]1CC/C(CNS(=O)(=O)c1cccc3ccccc13)=C\CC[C@@]1(C)O[C@@H]21,57.9%,57.8%,94.9%,73.8%,12.1%,-63.9% (active),83.5%,26.1%,8.89% (active),
Brc1ccc(Nc2csc(-c3ccccn3)n2)cc1,87.7%,,88.2%,96.7%,102%,78.9%,99.4%,98.9%,111%,84.1%
O=[N+]([O-])c1ccc(NC(=S)N/N=C/c2cc3ccccc3n3nnnc23)cc1,30.1%,,49.3%,32.2%,-5.68% (active),35.4%,55.6%,61.6%,96.9%,51.9%
CC1=C(C(=O)/C=C/c2ccc(N(C)C)cc2)C(c2ccccc2)NC(=S)N1 (stereo unspecified),93.3%,,106%,108%,96.6%,91%,106%,101%,119%,103%
CC(=O)CCC(=O)OCc1cc(=O)c(O)co1,92.8%,,105%,112%,105%,96%,101%,99.8%,125%,98.2%
CNC(=O)c1cncc(Cn2nc(C)c(NC(=O)c3ccc(COc4ccc(C(F)(F)F)cc4C)cc3)c2C)c1,49.3%,,56.9%,62%,79.2%,49.2%,55%,68.8%,66.9%,88.8%
COC(=O)C1=C(C(=O)ON)C2C=CC1(C(Cc1ccccc1)Nc1ccccc1)O2 (stereo unspecified),89.4%,,105%,103%,46.5%,-77.4% (active),96.1%,93%,-72% (active),
C[C@H]1[C@H](C)CC[C@]2(C(=O)Nc3ccc4ncccc4c3)CC[C@]3(C)C(=CC[C@@H]4[C@@]5(C)CCCNC(C)(C)[C@@H]5CC[C@]43C)[C@H]12,51%,,95.2%,-79.8% (active),60.2%,9.94% (active),-92.1% (active),-96.2% (active),-82.7% (active),63.1%
N#C/C(=C\c1ccc([N+](=O)[O-])s1)c1nc2cc(Cl)ccc2s1,2.73% (active),,12.6%,6.38% (active),-37.8% (active),-35.9% (active),25.1%,,-26.6% (active),99.3%
CCN1C(=O)/C(=C/C(=O)OC)S/C1=N\NC(=O)c1cc2ccc1/C=C\c1ccc(cc1)/C=C\2,99.6%,,101%,104%,81.6%,59.7%,96.6%,90.6%,108%,92.3%
COc1ccc(C(=O)CC#N)cc1,107%,,122%,108%,119%,113%,104%,107%,117%,120%
C=C(C)[C@@H]1CC[C@]2(C(=O)N3CCN(C)CC3)CC[C@]3(C)[C@H](CC[C@@H]4[C@@]5(C)C/C(=C/c6ccncc6)C(=O)C(C)(C)[C@@H]5CC[C@]43C)[C@@H]12,74.4%,,85.1%,37.2%,39.7%,47.6%,40.4%,65%,53.7%,85.4%
ClC1=C(Br)C(Br)(Br)C(=C(Br)Br)C1(Br)Br,104%,,121%,94.7%,94%,-25% (active),94.6%,109%,57.3%,99%
CC/C(=C\c1ccc(OC)cc1)C(=O)c1ccc(OC)cc1,86.4%,,86.8%,,85.2%,74.3%,123%,97.3%,121%,92.5%
